Experimental findings from PubChem BioAssay (NCI) are described below.

This is part of a sample that, as a whole, favours compounds with a hit. Of some 83,000 tested, about 20% had one in any assay.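 Single-concentration screen, 48 h exposure, 96-well plates. Endpoint: percent growth. Below 10 = active.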 Unmarked numbers belong to inactive results. Calls of active or inactive are those of the source.

This experiment deals with HL-60(TB) leukemia. Briefly: NCI-60 one-dose screen, 48 h (100 = growth as untreated, 0 = no growth, -100 = all killed). The settings on record: 10 µM unless noted.

In the case of `COc1ccc(/C=C(\C#N)C(=O)Nc2cccc(Nc3nc(SC)nc(-c4cccc([N+](=O)[O-])c4)c3C#N)c2)cc1OC`, the growth is 95%.

Take `CCCCCCCC/C=C\CCCCCCCCOc1ccccc1CC(=O)NCC[N+]1(C)CCCC1`: the growth was 2.25% (active). For the molecule `O=C(NCOC(O)C(Cl)(Cl)Cl)NCOC(O)C(Cl)(Cl)Cl` (configuration not stated), the growth is 0.027% (active).

As for `NNc1ccc(Cl)cc1Cl`, the growth was 8.29% (active). The figure for `Clc1ccc2nc(CI)c(CI)nc2c1` is 2.82% (active). With `NC(CC(N)C(=O)O)C(=O)O` (configuration not stated) the figure was 110%; with `O=C1CSC(c2ccccc2O)N1c1nnc(Cn2cnnc2)o1` (configuration not stated), 61.1%. With `CC(=O)n1cc([C@H]2CC[C@H](c3cn(C(C)=O)c4ccccc34)c3c2[nH]c2ccccc32)c2ccccc21` the figure was 111%; with `COc1ccc(-c2nsc3c2NC(=O)CC3c2cccc(OC)c2)cc1` (configuration not stated), 6.13% (active); with `O=C1c2ccccc2-c2ccccc2C1(Cl)Cl`, -39.6% (active). Take `CNc1nc2c(s1)C(c1cc(F)ccc1F)CC(=O)N2` (configuration not stated): the growth was 46.7%. The figure for `COc1cc(CN2CCO[C@H](COc3cccc(F)c3)C2)ccc1Cl` is 26.3%; for `CC(C)N(CCOc1ccc(-c2nc3sccn3c2-c2ccnc(S(C)(=O)=O)n2)cc1)C(C)C` it is 85.8%; for `O=C(O)c1ccc(-n2cc(/C=N/Nc3ccccc3)c(-c3ccc(F)cc3F)n2)cc1` it is 15.1%.

Consider `CCCCOC(=O)c1ccc(NC(=O)CCl)cc1`, for which the growth is 25.3%. The figure for `CCc1ccc2c(c1)N(CCO)C1=C(C(=O)OC1)C2c1cccc(Br)c1` (configuration not stated) is -9.76% (active).

With `N=C(N)c1ccc(-c2ccc(-c3cccs3)s2)nc1`, the growth was -32.1% (active). The figure for `CCc1ccc(-c2nnc(COc3ccc(-c4nc5cc(Cl)c(Cl)cc5[nH]4)cc3OC)o2)cc1` is 105%; for `COc1ccc2nc3cc(Cl)ccc3c(N3CCN(c4ccnc(N5CCN(C)CC5)n4)CC3)c2c1` it is 29.8%. The figure for `CCC1CCc2nc3sc(C(=O)Nc4ccccc4F)c(N)c3cc2C1` (configuration not stated) is 21.5%; for `Nc1c(S(=O)(=O)O)cc2c3c(cccc13)C(=O)OC2=O` it is 134%; for `C=CC(=O)N[C@H](Cc1ccc(-c2cc(Cl)cc(Cl)c2)cc1)[C@H](O)[C@@H](O)C(=O)O` it is 109%. The figure for `CCCc1cc(=O)n2c(C(=O)Nc3ccccc3OC)c(C(=O)Nc3ccc(F)cc3)sc2n1` is 47.1% [30 µM]; for `CC(C)[C@H](CO)Nc1nc(Nc2ccc(C(=O)NCCNS(=O)(=O)c3cccc4c(N(C)C)cccc34)c(Cl)c2)c2ncn(C(C)C)c2n1` it is -36.7% (active).

With `CCCCC1COc2cccc3c(SCC(=O)N(C)c4cccc5ccccc45)cc[n+]1c23` (configuration not stated), the growth was 89.8%.

For the molecule `CCCCCCn1c(-c2ccc(C(=O)O/N=C(\N)c3ccc4c(c3)OCO4)cc2)nc(-c2ccccc2)c1-c1ccccc1`, the growth was -51.1% (active). The figure for `NNC(=S)N1N=C(c2cc3ccccc3o2)CC1c1c[nH]c2ccccc12` (configuration not stated) is 21.7%; for `CCOC(=O)/C(=C/c1ccc(OC)cc1)N(CC)CC` it is 98%. Consider `C=C1C(=O)O[C@H]2[C@H]1CC/C(COC(=O)/C=C/C(=O)OC/C1=C/CC[C@@]3(C)O[C@H]3[C@H]3OC(=O)C(=C)[C@@H]3CC1)=C\CC[C@@]1(C)O[C@@H]21`, for which the growth was -23.6% (active). The figure for `Cc1ccc(C23CCC(=O)N2CCc2cncn23)cc1` (configuration not stated) is 95.7%. With `CC1=C[C@H]2c3c(c(O)c(O)c4oc(-c5ccccc5)cc(=O)c34)[C@H](c3cc(O)c(O)c4oc(-c5ccccc5)cc(=O)c34)[C@H]2C(C)(C)C1` the figure was -30.1% (active); with `COc1ccc(-c2nn(-c3cccc(Cl)c3)cc2-c2cc(-c3ccc(Br)cc3)[nH]c(=O)c2C#N)cc1`, 101%. For `COc1ccc(/C=C(/C(=O)N2CCN(Cc3ccccc3)CC2)c2cc(OC)c(OC)c(OC)c2)cc1O`, the growth was 22.9%. The figure for `ClCC1(Cn2cnc3c(Cl)nc(Cl)nc32)COC1` is 91.6%. Consider `O=S(=O)(NCCCNc1nccc(-c2c(-c3ccc(F)c(O)c3)nc3sccn23)n1)c1ccc(Cl)cc1`, for which the growth was 83.1%. With `N#Cc1c(-c2ccccc2)cc(-c2ccc(Nc3nc(Nc4ccc(Cl)cc4)nc(Nc4ccc(Cl)cc4)n3)cc2)nc1N` the figure was 15.6%. The figure for `O=C(Nc1ccc(-c2nc3ccc(NC(=O)c4ccc(Cl)cc4)cc3[nH]2)cc1)c1ccc(Cl)cc1` is -45.9% (active).
